# Screens as filed in PubChem.
# Hits are enriched below; roughly 5.2% of the tested compounds scored in any of these assays.
# Tau fibril FP = tau fibrillization inhibition (FP); K18 P301L tau heparin fibrillization, Alexa594 FP, 6 h; Potency, µM (titrated, usually from 57.7 µM), for inactives: at the highest dose activity, negative = inhibition, most hits filed as inhibitors; hit rate 0.39% among 280,000; further: potency means the concentration at half of the fitted maximal effect; nearly all actives have a fitted effect of over 55% in size
# Target sequence (P10636 561-689 P618L limits assumed): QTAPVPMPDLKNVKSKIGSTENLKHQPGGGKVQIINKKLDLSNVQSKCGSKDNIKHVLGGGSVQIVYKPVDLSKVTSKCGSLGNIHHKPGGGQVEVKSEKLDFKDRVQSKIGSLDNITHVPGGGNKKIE
#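 Heparin (20 uM) drove fibril formation of recombinant tau K18 P301L, 15 uM unlabeled with 0.24 uM Alexa 594 label, for 6 hr at 37 C in 100 mM sodium acetate pH 7. Fluorescence polarization (555/632 nm) read 1 hr after 30 uM ThT.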
# Tau fluor counter = counter-screen for tau fibril formation inhibitors; tau K18 P301L Alexa594 fluorescence, heparin fibrillization; Potency, µM (series often up to 57.7 µM), inactives show at the top dose activity change, negative = decrease; hit rate 0.93% among 280,000; AID 1463; further: potency means the concentration at half of the fitted maximal effect; nearly all actives have a fitted effect of over 55% in size
#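 Human K18 P301L tau (15 uM unlabeled plus 0.24 uM Alexa 594-labeled, final) in 100 mM sodium acetate pH 7 was mixed with compound and 20 uM heparin and incubated 6 hr at 37 C.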
# FBPA coupling cs = counter-screen for Giardia aldolase inhibitors: coupling enzyme system; hit rate 0.67% among 290,000; activity change, negative = inhibition, % at 58.2 µM, hits read low; coupling enzyme system counterscreen, AmpLite Red fluorescence; in the data active means activity change below about -30%
#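 First, compound is pin-transferred into glyceraldehyde-3-phosphate coupling-enzyme reagent at 57.5 uM final and held 10 min at RT. Next, substrate, coupling system and AmpLite Red are added. After 20 min RT, fluorescence (525/598 nm) is read.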
# Tau ThT inhib = inhibitors of human tau fibril formation, thioflavin T binding. recombinant tau K18 P301L (four-repeat tau fragment), heparin-induced fibrillization, ThT fluorescence. Potency, µM (top dose mostly 57.4 µM), for the others: at the top dose activity, negative = inhibition, actives largely listed as inhibitors. hit rate 2.1% among 270,000; further: potency means the concentration at half of the fitted maximal effect; nearly all actives have a fitted effect of over 55% in size
#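 Recombinant human tau K18 fragment […] carrying P301L, 15 uM unlabeled plus 0.24 uM Alexa 594-labeled, was fibrillized with 20 uM heparin in 100 mM sodium acetate pH 7 for 6 hr at 37 C; 30 uM ThT fluorescence read after 1 hr.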
# Sfp inh = blocks B. subtilis Sfp PPTase activity. Potency, µM, for the others: largest response in the series, negative = inhibition, hits mostly inhibitors. Biochemical Sfp PPTase activity, qHTS. hit rate 3.5% among 310,000;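 further: the enzyme is Sfp with the accession as filed and its product quenches rhodamine fluorescence; potency means the concentration at half of the fitted maximal effect; 0% = enzyme reaction without inhibitor and -100% = no enzyme wells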
#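 Compounds were incubated with enzyme (final 15 nM) for 15 min at room temperature before substrate addition started the reaction. Fluorescence at 525 nm excitation, 598 nm emission was recorded immediately and after 30 minutes.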
# Starred values were filed as active, the others as inactive; u = inconclusive; x = no result shown; ! = not active in a repeat; [ ] = another dose, or the depositor's remark. Unless noted, the call rests on the fitted dose curve; in most records, active means well fitted curve in the direction sought with a large enough effect; inconclusive means small, poorly fitted or top-dose-only effect, or another doubt; inactive means no such curve, though single readings can be large; an effect the other way counts as inactive or inconclusive. Unless noted, on the % scale 0 is the no-effect control and ±100 the full control effect.
SMILES,Tau fibril FP,Tau fluor counter,FBPA coupling cs,Tau ThT inhib,Sfp inh
Cn1ccc(C(=O)NC(=S)N2CCSCC2)n1,-6%,-3%,4,-3%,45µM*
CC1CCc2sc(-c3n[nH]c(=S)o3)cc2C1 (stereo unspecified),7%,-8%,19,-17%,-24%
Cc1ccc(NC(=O)c2ccc(F)c(S(=O)(=O)N3CCc4ccccc4C3)c2)cc1F,u,u,x,3%,x
O=C(Nc1cccnc1)c1ccccc1NS(=O)(=O)c1ccc(F)cc1,-2%,-8%,6,-6%,-3%
COC(=O)C1=C(C)NC=C([N+](=O)[O-])C1c1ccc(OC)cc1 (stereo unspecified),-11%,-18%,-3,u,14µM*
O=C(O)c1cccc(CN2C(=O)S/C(=C/c3ccccc3[N+](=O)[O-])C2=O)c1,u,-16%,14,u,21%
Cc1cccc(C(=O)Nc2nnc(S(=O)(=O)N(C)c3ccccc3C)s2)c1,3%,u,x,u,x
Fc1ccc2nc(Nc3nc4c(F)cc(F)cc4s3)sc2c1,-17%,u,0,u,-14%
O=C(NCc1ccc2c(c1)OCO2)c1cc2c(s1)CSC2,-13%,-23%,2,u,-8%
c1ccc(C(c2nnnn2C2CCCCC2)N2CCc3ccccc3C2)nc1 (stereo unspecified),-11%,-8%,-32*,u,79µM*
Oc1c(Cl)cc(CN2CCCCC2)c2cccnc12,x,x,-16,x,13%
COc1ccccc1/C=C1\SC(=S)N(C(C(=O)O)c2ccccc2)C1=O (stereo unspecified),-2%,-2%,20,u,56µM*
CCOc1ccc2[nH]c(=O)c(CN(CCO)C(c3nnnn3C3CCCCC3)C(C)C)cc2c1 (stereo unspecified),1%,3%,-2,-11%,89µM*
Cc1ccc(C(=O)NC2(O)C(=O)c3ccccc3C2=O)cc1C,4µM*,-11%,-19,x,7%
O=C(O)CNC(=O)CC1S/C(=N/N=C/c2ccccc2O)NC1=O (stereo unspecified),0%,2%,3,-6%,30%
Cc1ccc(CN(C)C(=O)C2CCC(=O)N(CCc3ccccc3)C2)o1 (stereo unspecified),x,x,0,x,35µM*
COc1cccc(NS(=O)(=O)c2ccc3[nH]cc(C(=O)N(C)C4CCCCC4)c(=O)c3c2)c1,-11%,-17%,x,-2%,x
COc1cccc(-c2noc(Cn3nc(C)c([N+](=O)[O-])c3C)n2)c1,-1%,-6%,-2,-3%,35µM*
Cc1cccn2c(=O)c3cc(C(N)=S)c(=N)n(CCCOC(C)C)c3nc12,-6%,-7%,-3,u,u
O=C(O)c1ccc(-c2ccc(/C=c3/sc4nc5ccccc5n4c3=O)o2)cc1Cl,x,x,-4,x,50µM*
CC[C@H](C)[C@H](NC(=O)[C@H](CC(C)C)NC(=O)[C@@H](N)CO)C(=O)NCC(=O)N[C@@H](CCCN=C(N)N)C(=O)N[C@@H](CC(C)C)C(=O)O,x,x,0,x,21%
O=c1[nH][nH]c(=S)n1-c1ccccc1C(F)(F)F,-6%,-3%,5,u,7.9µM*
Nc1cc(Cl)nc(N/N=C/c2ccc([N+](=O)[O-])cc2)n1,4%,-23%,-3,5.6µM*,5%
O=C1CSC(c2ccccc2[N+](=O)[O-])N1c1ccccc1 (stereo unspecified),-12%,-10%,0,-8%,11%
COC(=O)CN=C1OC(=O)N2C(=O)C3=C4C(C[C@H]5C(=O)N(c6ccccc6)C(=O)[C@H]5[C@H]4[C@@]12Cc1ccccc1)[C@H]1C(=O)N(c2ccccc2)C(=O)[C@H]1[C@H]3C (stereo partly specified),4%,-4%,3,-1%,25%
SMILES,Tau fibril FP,Tau fluor counter,FBPA coupling cs,Tau ThT inhib,Sfp inh
Cc1ccc(OCCNc2ccc(C(F)(F)F)cc2[N+](=O)[O-])cc1,u,-12%,-1,u,14%
CC[C@H](C)[C@H](NC(=O)[C@H](CCCNC(=N)N)NC(=O)[C@@H](NC(=O)[C@H](CCCNC(=N)N)NC(=O)[C@H](CCCCN)NC(=O)[C@H](CCCNC(=N)N)NC(=O)[C@@H](NC(=O)[C@H](CC(N)=O)NC(=O)[C@@H](N)CS)[C@@H](C)O)[C@@H](C)CC)C(=O)N[C@@H](CCC(N)=O)C(=O)N[C@@H](CCCNC(=N)N)C(=O)NCC(=O)N1CCC[C@H]1C(=O)NCC(=O)N[C@@H](CCCNC(=N)N)C(=O)N[C@@H](C)C(=O)N[C@@H](Cc1ccccc1)C(=O)N[C@H](C(=O)N[C@H](C(=O)N[C@H](C(=O)NCC(=O)N[C@@H](CCCCN)C(=O)O)[C@@H](C)CC)[C@@H](C)O)C(C)C,x,x,0,x,-22%
C=CCn1cc(/C=N/Nc2nc3ccccc3[nH]2)c2ccccc21,1%,11µM*[quencher],-9,7.9µM*,16µM*
CNc1ncncc1-c1ccccc1C,x,x,1,x,12%
CCc1cc(-c2n[nH]c(=S)n2-c2cccc(C)c2)cs1,2%,-16%,4,-19%,50µM*
Nc1nn2c(-c3ccccc3)cc(=O)[nH]c2c1N=Nc1ccc(Br)cc1,9%,-23%,0,2.2µM*,-8%
O=C(O[C@@H]1OC2COC(=O)c3cc(O)c(O)c(O)c3-c3c(cc(O)c(O)c3O)C(=O)O[C@@H]([C@H]1O)[C@@H]2O)c1cc(O)c(O)c(O)c1,u,13µM*[quencher],-18,7.9µM*,4.5µM*
CC1=C(C(=O)Nc2ccccc2)C(c2ccncc2)C(C#N)=C(SCC(=O)NC(C)C)N1 (stereo unspecified),-4%,-10%,-1,-6%,u
C[C@H](NC(c1cccc2nc(O)c(O)nc12)P(=O)(O)O)c1ccc(Br)cc1 (stereo partly specified),x,x,8,x,-5%
Cc1cc(N=NC(=O)c2ccccc2O)c2ccccc2c1O,u,u,-11,14µM*,-8%
CC(/C=C1\SC(=S)N(NC(=O)c2ccccc2C)C1=O)=C\c1ccccc1,2%,u,-4,4µM*,3%
Cc1ccc(/C=C2\SC(=S)N(c3cccnc3)C2=O)o1,u,-18%,-25,16µM*,50µM*
COc1ccccc1NC(=O)CCN1C(=O)/C(=C\c2cc(OC)c(OC)c(OC)c2)SC1=S,x,x,x,x,56µM*
CCOc1ccc(CNC(=O)Cn2cc3c(n2)-c2c(oc(C(=O)N4CCOCC4)c2C)CC3)cc1,4%,-6%,x,-13%,x
CCOC(=O)c1cnc2c(-c3ccccc3)c(C)nn2c1N,0%,-10%,3,u,13%
Cc1ccc(N2CCN(C(=O)CCc3c(C)nc4ncnn4c3C)CC2)c(C)c1,6%,9%,x,12%,x
O=c1c(O)cccc2cc(O)c(O)c(O)c12,11µM*,2.5µM*[quencher],-36*,3.2µM*,6.3µM*!
CCCCn1c(-c2nn(C)c(C)c2Cl)n[nH]c1=S,0%,0%,2,-10%,8%
C=CCSC1=C(C#N)C(c2ccc(OCC)cc2)CC(=O)N1 (stereo unspecified),5%,-5%,0,-11%,79µM*
Cc1cc(=O)[nH]c(N/N=C/c2sccc2C)n1,8%,11%,3,8%,13µM*
CC(C)C(=O)Nc1ccc(NC(=O)c2cccs2)cn1,-2%,-2%,-44*,-10%,13%
Cc1ccc2nc(N(CCCN(C)C)C(=O)c3sc4ccccc4c3Cl)sc2c1,2%,-4%,2,-13%,45µM*
